Data from PubChem BioAssay (Tox21).
Inconclusive results are not listed. The source made the active and inactive calls. Unless noted, calls follow the shape of the dose curve; as a rule, active = well fitted curve in the direction sought with a large enough effect in the repeat runs; inconclusive = weak or mixed curves; inactive = no such curve, though single readings can be large; an effect the other way counts as inactive or inconclusive.

Experiments:
[1] = qHTS assay to identify aromatase inhibitors - cell viability counter screen (AID 743084);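 also: cells stimulated with testosterone during compound exposure; nearly all actives have a fitted effect of over 55% in size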
[2] = target: Aryl hydrocarbon receptor (Homo sapiens) (UniProt P35869); assay: qHTS assay to identify small molecule that activate the aryl hydrocarbon receptor (AhR) signaling pathway (AID 743085);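 also: HG2L7.5c1 human HepG2 liver cells with stably integrated DRE-driven firefly reporter; series mostly up to about 70 µM; nearly all actives have a fitted effect of over 15% in size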
Summary of the method: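 Stably transfected human liver carcinoma cells (HG2L7.5c1; 20 DRE-firefly luciferase) were incubated 5 h, dosed, and kept 24 h at 37C. Agonism was scored from increased luciferase luminescence.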

[3] = qHTS assay to identify small molecule that activate the aryl hydrocarbon receptor (AhR) signaling pathway - cell viability counter screen (AID 743086);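 also: HepG2 liver cells carrying the AhR DRE luciferase reporter; series mostly up to about 70 µM; nearly all actives have a fitted effect of over 45% in size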
Summary of the method: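 HepG2-AhR-luc (HG2L7.5c1) cells, 4000/well, treated 24 h at 37 C with compound; viability measured as CellTiter-Fluor fluorescence after 30 min in the same wells as the luciferase read.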

[4] = target: Peroxisome proliferator-activated receptor gamma (Homo sapiens) (UniProt P37231); assay: qHTS assay to identify small molecule agonists of the peroxisome proliferator-activated receptor gamma (PPARg) signaling pathway (AID 743094; active = well fitted activation curve with a large enough effect in the signal ratio in the repeat runs, not every such curve was filed as active; the % refers to the signal ratio)
Summary of the method: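 Cells from the PPARg UAS-bla HEK293H line are plated and incubated 5 h at 37C. Compounds in DMSO are pinned in and left 17 h at 37C. LiveBLAzer B/G substrate is then added for 1 h at room temperature before fluorescence is measured.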

[5] = target: Peroxisome proliferator-activated receptor gamma (Homo sapiens) (UniProt P37231); assay: qHTS assay to identify small molecule antagonists of the peroxisome proliferator-activated receptor gamma (PPARg) signaling pathway (AID 743191; calls by dose curve; also: series mostly up to about 63 µM; nearly all actives have a fitted effect of over 30% in size)
Summary of the method: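 GeneBLAzer PPARg UAS-bla HEK293H cells, 5 h post-plating, exposed to compounds 17 h at 37C. LiveBLAzer B/G FRET substrate added for 1 h at room temperature; beta-lactamase reporter read by fluorescence intensity.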

[6] = qHTS assay to identify small molecule antagonists of the peroxisome proliferator-activated receptor gamma (PPARg) signaling pathway - cell viability counter screen (AID 743194); also: nearly all actives have a fitted effect of over 55% in size
Summary of the method: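 Cytotoxicity counter screen in PPARg-bla HEK293H cells, same wells as reporter assay. Compounds plus 50 nM rosiglitazone (final) for 17 h at 37 C, then viability read by CellTiter-Glo luminescence.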

[7] = qHTS assay for small molecule agonists of the antioxidant response element (ARE) signaling pathway (AID 743202; active = well fitted activation curve with a large enough effect in the signal ratio in the repeat runs, not every such curve was filed as active; the % refers to the signal ratio)
Summary of the method: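 HepG2 ARE-bla reporter line, 2,000 cells/well; 5 h preincubation 37 C/5% CO2; compound (DMSO) 16 h 37 C; B/G FRET substrate 2 h RT; fluorescence intensity.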

[8] = qHTS assay for small molecule agonists of the antioxidant response element (ARE) signaling pathway - cell viability counter screen (AID 743203; calls by dose curve; also: nearly all actives have a fitted effect of over 55% in size)
Summary of the method: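 Cytotoxicity was tested in parallel with the ARE reporter screen. ARE-bla HepG2 cells were exposed to compounds for 16 hrs, and viability was taken from CellTiter-Glo luminescence.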

[9] = qHTS assay for small molecule activators of the heat shock response signaling pathway - cell viability counter screen (AID 743209); also: nearly all actives have a fitted effect of over 50% in size
Summary of the method: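 Cytotoxicity counter screen run in parallel with the HSE beta-lactamase reporter, using the same wells. HeLa HSE-bla cells received compound for 5 h at 37 C; ATP-based CellTiter-Glo luminescence was measured after 30 min at room temperature.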

[10] = qHTS assay for small molecule activators of the heat shock response signaling pathway (AID 743210; active = well fitted activation curve with a large enough effect in the signal ratio in the repeat runs, with a control signal flat, not every such curve was filed as active; the % refers to the signal ratio;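 also: HeLa cells with beta-lactamase reporter driven by heat shock elements; series mostly up to about 63 µM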)
Summary of the method: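 Beta-lactamase reporter read-out: FRET substrate fluorescence after 2.5 h at RT, following 5 h compound treatment at 37 C of HeLa cells carrying HSE-driven bla reporter; quantitative HTS format.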

[11] = qHTS assay to identify small molecule agonists of the peroxisome proliferator-activated receptor delta (PPARd) signaling pathway - cell viability counter screen (AID 743211); also: nearly all actives have a fitted effect of over 55% in size
Summary of the method: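 In the same wells used for beta-lactamase reporter measurement, cytotoxicity is scored by CellTiter-Glo. HEK293H PPARd-bla cells receive compound for 17 h at 37C following a 5 h settling period.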

[12] = target: Peroxisome proliferator-activated receptor delta (Homo sapiens) (UniProt Q03181); assay: qHTS assay to identify small molecule agonists of the peroxisome proliferator-activated receptor delta (PPARd) signaling pathway (AID 743212; calls by dose curve)
Summary of the method: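 Read-out: beta-lactamase FRET fluorescence after 2 h room-temperature incubation with LiveBLAzer B/G substrate. Cells were HEK293H carrying a UAS-bla reporter for PPARd, treated at 37 C with DMSO-dissolved compounds.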

[13] = qHTS assay to identify small molecule antagonists of the peroxisome proliferator-activated receptor delta (PPARd) signaling pathway - cell viability counter screen (AID 743213); also: nearly all actives have a fitted effect of over 50% in size
Summary of the method: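 Viability counter-screen, qHTS format: PPARd-bla HEK293H, L165041 300 nM final, 17 h compound exposure at 37 C, CellTiter-Glo luminescence after 30 min RT.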

[14] = target: Peroxisome proliferator-activated receptor delta (Homo sapiens) (UniProt Q03181); assay: qHTS assay to identify small molecule antagonists of the peroxisome proliferator-activated receptor delta (PPARd) signaling pathway (AID 743215; active = well fitted inhibition curve with a large enough effect in the signal ratio in the repeat runs, not every such curve was filed as active; the % refers to the signal ratio;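 also: cells stimulated with agonist L165041 at 300 nM final during compound exposure; series mostly up to about 62 µM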)
Summary of the method: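 Cells: HEK293H with a UAS-driven beta-lactamase reporter responsive to PPARd. Compounds were co-added with L165041 (300 nM, final) and incubated 17 h at 37 C before a 2 h room-temperature FRET substrate step and fluorescence reading.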

[15] = target: Bile acid receptor (Homo sapiens) (UniProt Q96RI1); assay: qHTS assay to identify small molecule antagonists of the farnesoid-X-receptor (FXR) signaling pathway (AID 743217; active = well fitted inhibition curve with a large enough effect in the signal ratio in the repeat runs, not every such curve was filed as active; the % refers to the signal ratio)
Summary of the method: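 Cells carrying a UAS-driven beta-lactamase reporter (GeneBLAzer FXR-UAS-bla HEK 293T) were plated and rested 5 h at 37 °C. Compounds in DMSO were added alongside chenodeoxycholic acid agonist at 50 uM final and left 16 h at 37 °C before FRET substrate readout.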

[16] = qHTS assay to identify small molecule agonists of the farnesoid-X-receptor (FXR) signaling pathway - cell viability counter screen (AID 743218); also: nearly all actives have a fitted effect of over 45% in size
Summary of the method: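 Cells were seeded, left 5 h at 37 C and 5% CO2, then dosed with compound in DMSO for 16 h. After the beta-lactamase FRET read, CellTiter-Glo was added and luminescence measured 30 min later.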

[17] = target: Bile acid receptor (Homo sapiens) (UniProt Q96RI1); assay: qHTS assay to identify small molecule agonists of the farnesoid-X-receptor (FXR) signaling pathway (AID 743220; active = well fitted activation curve with a large enough effect in the signal ratio in the repeat runs, not every such curve was filed as active; the % refers to the signal ratio)
Summary of the method: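 FXR-UAS-bla HEK 293T cells carrying a UAS-driven beta-lactamase reporter were plated for 5 h at 37C/5% CO2, then exposed to DMSO-dissolved Tox21 10K compounds for 16 h at 37C. A LiveBLAzer B/G FRET substrate was loaded for 2 h at room temperature before fluorescence reading.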

[18] = qHTS assay to identify small molecule antagonists of the farnesoid-X-receptor (FXR) signaling pathway - cell viability counter screen (AID 743221; active = well fitted cell-killing curve with a large enough effect in the repeat runs, not every such curve was filed as active; also: nearly all actives have a fitted effect of over 50% in size)
Summary of the method: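 Here viability was scored by luminescence after CellTiter-Glo addition to wells already read for beta-lactamase. Prior treatment: compound plus CDCA (50 uM final), 16 h, 37 C, HEK 293T FXR-bla cells.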

[19] = target: Vitamin D3 receptor (Homo sapiens) (UniProt P11473); assay: qHTS assay to identify small molecule agonists of the vitamin D receptor (VDR) signaling pathway (AID 743222; calls by dose curve)
Summary of the method: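 Cells carrying a VDR-driven beta-lactamase reporter are seeded at 2,000 per well and rested 4 h. Compounds in DMSO are added for 16 h at 37C, and FRET substrate fluorescence is measured after 2 h at room temperature.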

[20] = target: Vitamin D3 receptor (Homo sapiens) (UniProt P11473); assay: qHTS assay to identify small molecule antagonists of the vitamin D receptor (VDR) signaling pathway (AID 743223; active = well fitted inhibition curve with a large enough effect in the signal ratio in the repeat runs, not every such curve was filed as active; the % refers to the signal ratio)
Summary of the method: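 Inhibition of agonist-driven VDR signalling is scored in VDR-bla cells: 3 nM final 1alpha,25-dihydroxyvitamin D3 plus compound, 16 h at 37C, then beta-lactamase detection by FRET substrate fluorescence after 2 h.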

Measured: Potency

Peroxisome proliferator-activated receptor delta (Homo sapiens), sequence (Q03181 whole entry, looked up): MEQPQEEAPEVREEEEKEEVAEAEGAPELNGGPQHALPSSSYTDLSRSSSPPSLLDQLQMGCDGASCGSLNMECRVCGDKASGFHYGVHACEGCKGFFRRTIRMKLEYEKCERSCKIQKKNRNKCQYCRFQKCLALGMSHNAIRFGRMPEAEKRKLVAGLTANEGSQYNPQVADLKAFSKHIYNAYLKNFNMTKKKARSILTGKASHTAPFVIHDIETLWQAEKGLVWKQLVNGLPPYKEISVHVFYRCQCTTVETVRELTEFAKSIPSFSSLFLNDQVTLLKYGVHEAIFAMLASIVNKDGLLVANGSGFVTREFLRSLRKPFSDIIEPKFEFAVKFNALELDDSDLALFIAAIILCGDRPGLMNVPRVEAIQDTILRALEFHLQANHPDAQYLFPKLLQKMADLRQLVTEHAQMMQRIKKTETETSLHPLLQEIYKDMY
Bile acid receptor (Homo sapiens), sequence (Q96RI1 whole entry, looked up): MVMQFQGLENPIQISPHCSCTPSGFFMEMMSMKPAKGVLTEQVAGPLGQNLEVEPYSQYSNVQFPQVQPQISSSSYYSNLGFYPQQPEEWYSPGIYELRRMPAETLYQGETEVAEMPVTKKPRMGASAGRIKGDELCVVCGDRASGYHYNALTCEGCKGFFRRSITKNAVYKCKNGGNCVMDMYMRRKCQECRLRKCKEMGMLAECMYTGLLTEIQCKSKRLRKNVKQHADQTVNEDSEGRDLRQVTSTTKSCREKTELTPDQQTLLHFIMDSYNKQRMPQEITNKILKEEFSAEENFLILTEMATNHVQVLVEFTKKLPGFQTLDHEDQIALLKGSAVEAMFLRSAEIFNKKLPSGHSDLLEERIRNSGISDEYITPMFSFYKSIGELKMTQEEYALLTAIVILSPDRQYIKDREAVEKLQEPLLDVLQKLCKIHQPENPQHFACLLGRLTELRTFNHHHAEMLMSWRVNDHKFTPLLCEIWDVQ
Peroxisome proliferator-activated receptor gamma (Homo sapiens), sequence (P37231 whole entry, looked up): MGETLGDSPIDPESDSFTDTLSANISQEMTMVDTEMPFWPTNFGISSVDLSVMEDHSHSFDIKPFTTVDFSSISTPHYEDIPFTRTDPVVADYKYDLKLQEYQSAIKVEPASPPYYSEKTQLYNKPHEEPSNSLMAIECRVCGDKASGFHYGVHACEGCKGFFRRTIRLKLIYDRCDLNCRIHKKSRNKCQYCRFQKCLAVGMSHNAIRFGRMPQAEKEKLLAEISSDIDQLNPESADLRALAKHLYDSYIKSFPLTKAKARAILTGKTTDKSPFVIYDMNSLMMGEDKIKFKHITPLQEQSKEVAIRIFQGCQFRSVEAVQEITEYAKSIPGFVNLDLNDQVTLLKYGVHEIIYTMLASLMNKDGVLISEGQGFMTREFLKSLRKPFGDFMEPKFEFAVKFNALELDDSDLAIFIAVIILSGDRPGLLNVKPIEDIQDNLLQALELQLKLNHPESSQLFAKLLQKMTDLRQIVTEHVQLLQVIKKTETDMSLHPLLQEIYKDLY
Aryl hydrocarbon receptor (Homo sapiens), sequence (P35869 whole entry, looked up): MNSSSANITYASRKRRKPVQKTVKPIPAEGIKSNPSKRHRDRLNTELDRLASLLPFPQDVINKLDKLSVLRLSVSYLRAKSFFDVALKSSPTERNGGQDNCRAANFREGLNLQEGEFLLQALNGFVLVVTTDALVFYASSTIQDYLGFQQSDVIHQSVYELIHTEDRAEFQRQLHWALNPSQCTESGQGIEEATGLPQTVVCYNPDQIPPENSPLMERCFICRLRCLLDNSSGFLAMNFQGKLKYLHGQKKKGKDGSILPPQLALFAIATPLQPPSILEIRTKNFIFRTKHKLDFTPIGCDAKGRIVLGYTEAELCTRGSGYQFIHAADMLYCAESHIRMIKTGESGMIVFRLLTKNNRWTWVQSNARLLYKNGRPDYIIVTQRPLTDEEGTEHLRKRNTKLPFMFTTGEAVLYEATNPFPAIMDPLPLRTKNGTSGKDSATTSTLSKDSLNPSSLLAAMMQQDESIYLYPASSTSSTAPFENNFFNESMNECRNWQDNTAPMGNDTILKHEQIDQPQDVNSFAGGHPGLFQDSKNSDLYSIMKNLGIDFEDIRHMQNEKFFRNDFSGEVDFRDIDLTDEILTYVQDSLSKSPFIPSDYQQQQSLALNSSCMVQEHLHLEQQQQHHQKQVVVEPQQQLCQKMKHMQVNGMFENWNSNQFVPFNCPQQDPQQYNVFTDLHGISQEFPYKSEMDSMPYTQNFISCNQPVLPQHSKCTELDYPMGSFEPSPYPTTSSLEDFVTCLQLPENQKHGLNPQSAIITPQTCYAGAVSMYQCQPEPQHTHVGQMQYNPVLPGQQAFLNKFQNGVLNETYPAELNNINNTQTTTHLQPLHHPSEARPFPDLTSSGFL
Vitamin D3 receptor (Homo sapiens), sequence (P11473 whole entry, looked up): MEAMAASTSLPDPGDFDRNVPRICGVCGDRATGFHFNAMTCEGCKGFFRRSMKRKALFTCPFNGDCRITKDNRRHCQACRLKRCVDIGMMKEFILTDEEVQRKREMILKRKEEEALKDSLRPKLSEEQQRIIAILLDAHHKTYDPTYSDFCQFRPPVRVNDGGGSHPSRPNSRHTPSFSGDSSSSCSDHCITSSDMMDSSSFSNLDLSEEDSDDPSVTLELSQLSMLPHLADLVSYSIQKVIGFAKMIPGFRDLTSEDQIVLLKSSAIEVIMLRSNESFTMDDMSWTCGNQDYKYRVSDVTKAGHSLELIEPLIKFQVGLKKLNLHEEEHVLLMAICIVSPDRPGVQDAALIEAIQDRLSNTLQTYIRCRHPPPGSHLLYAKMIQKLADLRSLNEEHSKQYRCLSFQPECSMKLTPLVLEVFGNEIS

CCCCCCCCOS(=O)(=O)O
not listed: [19] | [20]
inactive: all other assays above

CCCOC(OCCC)OCCC
not listed: [13] | [15]
inactive: all other assays above

CN=C(NC#N)Nc1ccc(C2=NNC(=O)CC2C)cc1 (configuration not stated)
not listed: [13] | [15] | [17] | [18]
inactive: all other assays above

CN1C(C)(C)CCCC1(C)C
not listed: [11] | [18] | [20]
inactive: all other assays above

CC(=O)Nc1ccc(S(=O)(=O)Cl)cc1
not listed: [11] | [15] | [17] | [18]
inactive: all other assays above

C[C@H](N)[C@H](O)c1cccc(O)c1
not listed: [15]
inactive: all other assays above

Cc1cc(Cl)c(C)cc1Cl
not listed: [12] | [14] | [15] | [17] | [20]
inactive: all other assays above

CCCCCCCCCC(C)=O
not listed: [15] | [17]
inactive: all other assays above
